The campaign covered roughly 360,000 compounds. About 25,000 (6.9%) were called active. Not shown: some 9% with an inconclusive outcome. What follows is part of a selection rich in actives, with near analogues and random picks from the rest. A number with no mark means an inactive call. Calls come from the whole dose curve; as a rule, active = well fitted inhibition curve with a large enough effect; inconclusive = small, poorly fitted or top-dose-only effect; inactive = flat fitted curve, though single readings scatter.
Target: Luciferin 4-monooxygenase (Photinus pyralis) (UniProt P08659)
Sequence (P08659 whole entry, looked up): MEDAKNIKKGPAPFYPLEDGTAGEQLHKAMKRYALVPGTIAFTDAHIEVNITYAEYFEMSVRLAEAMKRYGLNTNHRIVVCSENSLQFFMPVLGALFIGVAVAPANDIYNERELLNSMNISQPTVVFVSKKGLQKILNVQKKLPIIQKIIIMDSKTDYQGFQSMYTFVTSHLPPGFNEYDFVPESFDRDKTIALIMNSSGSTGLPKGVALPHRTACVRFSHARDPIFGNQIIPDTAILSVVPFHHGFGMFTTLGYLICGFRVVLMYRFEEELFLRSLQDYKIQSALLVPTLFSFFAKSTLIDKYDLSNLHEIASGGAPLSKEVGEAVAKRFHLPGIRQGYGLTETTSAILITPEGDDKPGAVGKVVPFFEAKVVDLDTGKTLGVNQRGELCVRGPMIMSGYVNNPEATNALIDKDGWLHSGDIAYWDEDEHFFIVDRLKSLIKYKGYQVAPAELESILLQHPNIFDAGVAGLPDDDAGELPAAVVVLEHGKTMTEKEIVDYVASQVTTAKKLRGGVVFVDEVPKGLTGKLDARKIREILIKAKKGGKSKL
Assay: qHTS profiling assay for firefly luciferase inhibitor/activator using purifed enzyme and Km concentrations of substrates (counterscreen for miR-21 project); note: nearly all actives have a fitted effect of over 55% in size;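 for activity change, negative = inhibition: plate controls were vehicle for no effect and reference inhibitor for full effect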
Conditions: purified FLuc, luminescence inhibition; series mostly up to 57.5 µM; activity change, negative = inhibition: at the top concentration
In short: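 Purified P. pyralis luciferase (10nM final) with 10uM D-luciferin and 10uM ATP (Km levels) in 50mM Tris acetate pH 7.5, 10mM Mg acetate, 0.01% Tween-20, 0.05% BSA; qHTS 6-point titration, ~60 µM downward; luminescence read.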
Potency is the fitted concentration of half-maximal effect.

Row | Compound | activity change, negative = inhibition [%] | Potency
1 | Cc1ccc(S(=O)(=O)N2CC(O)C[C@H]2C(=O)OCC(=O)Nc2ccc(N3CCOCC3)cc2)cc1C (stereo partly specified) | -11.1 | –
2 | O=C(c1ccc(S(=O)(=O)c2ccccc2)cc1)N1CCCCCC1 | 4.38 | –
3 | CCc1ccc(NC(=O)N2CCN(c3ccccc3)CC2)cc1 | -19.9 | –
4 | CCOC(=O)CSC1=Nc2ccccc2C2=NC(CCC(=O)NCc3ccc(F)cc3)C(=O)N12 (stereo unspecified) | 2.71 | –
5 | O=C(NCCc1csc(-c2ccc(C(F)(F)F)cc2)n1)C(=O)Nc1ccc(F)c(Cl)c1 | 0.42 | –
6 | Oc1ccccc1-c1nc2ccc(Cl)cn2c1Nc1ccc2c(c1)OCCO2 | – | inactive
7 | CC(C)c1ccc(NC(=O)Cn2nnc(C(=O)NCCc3ccccc3)c2N)cc1 | -5.02 | –
8 | Cc1ccc(N2C(=O)CC(NCc3ccc4c(c3)OCO4)C2=O)cc1Cl (stereo unspecified) | -13.1 | –
9 | Cc1cccc(NC(=O)C2CC(=O)OC23CCCC3)c1 (stereo unspecified) | 2.02 | –
10 | O=C(Nc1ccccc1)/C(=C\c1ccco1)NC(=O)c1ccco1 | 0.703 | –
11 | COc1ccc(NC(=O)c2cn(-c3ccccc3)nc2SC)cc1 | – | 15.1 µM (active)
12 | COc1ccc(Cc2nc3ccc(C(=O)NCc4ccccc4Cl)cc3o2)cc1 | -11 | –
13 | CCOC(=O)c1ccc(NC(=O)c2nc(SCc3ccc(F)cc3)ncc2Cl)cc1 | -7.43 | –
14 | COc1ccc(C(=O)N[C@H](C(=O)NCc2ccccc2)C(C)C)cc1 | 0.173 | –
15 | COc1cccc(/C=C2\C=C(c3ccc(C)cc3)OC2=O)c1OC(C)=O | – | 15.1 µM (active)
16 | Cc1ccc(N/N=C2\COC(C)(C)CC2=O)cc1 | – | 7.57 µM (active)
17 | CC(=O)c1cccc(NC(=S)N2CCN(S(C)(=O)=O)CC2)c1 | -1.09 | –
18 | COc1ccc(CNC(=O)CN2C(=O)NC3(CCCc4sccc43)C2=O)cc1 (stereo unspecified) | 2.42 | –
19 | Cc1csc(NC(=O)NC2(C(F)(F)F)Oc3ccccc3O2)n1 | -17.9 | –
20 | COC(=O)C1(C)NC(c2ccc(C)cc2)C2C(=O)N(c3ccc(F)cc3)C(=O)C21 (stereo unspecified) | 0.287 | –
21 | Cc1ccc(C(=O)OCC(=O)Nc2ccc(Cl)cn2)cc1S(=O)(=O)N1CCOCC1 | 3.23 | –
22 | O=C(O)C(c1ccccc1)N1C(=O)/C(=C\c2ccc(-c3cccc(Cl)c3)o2)SC1=S (stereo unspecified) | 2.28 | –
23 | COc1ccc(/C=N/OCC(=O)N(Cc2ccccc2)c2ccccc2C(=O)O)cc1 | 1.35 | –
24 | CCOc1ccc(N2C(=O)CSC2=NC#N)cc1 | -1.46 | –
25 | CCOc1ccc(CCNC(=O)c2ccc3c(c2)sc2nc(-c4ccc(F)cc4)cn23)cc1OCC | -8.52 | –
26 | Cc1ccc(CNC(=O)Cc2cn(C)c3ccccc23)cc1 | – | 15.1 µM (active)

Row | Compound | activity change, negative = inhibition [%] | Potency
27 | Cc1ccc(F)cc1NC(=O)CCSc1nc(-c2ccco2)cc(C(F)(F)F)n1 | -0.691 | –
28 | Brc1ccc(C2CC(c3ccccc3)=Nc3ccccc3N2)cc1 (stereo unspecified) | – | 26.9 µM (active)
29 | Cc1ccc(-c2nc3ccccn3c2Nc2c(C)cccc2C)o1 | -6.56 | –
30 | Cc1ccc2nc(-c3ccccc3)cc(C(=O)O)c2c1 | – | 12 µM (active)
31 | CCOCCCNC(=O)c1ccc(CS(=O)(=O)c2cccc(C(F)(F)F)c2)o1 | 1.28 | –
32 | COc1ccc(C(=O)Nc2ccc(F)cc2F)cc1 | – | 10.7 µM (active)
33 | CCOC(=O)c1c(S(=O)(=O)NCC(=O)Nc2ccc(Cl)c(C(F)(F)F)c2)c(C)n(C)c1C | -14.6 | –
34 | Cc1cnc(NC(=O)c2ccccn2)s1 | – | 2.69 µM (active)
35 | CC1=C(C(=O)OCc2ccc(C)cc2)C(c2ccccc2Cl)CC(=O)N1 (stereo unspecified) | -12.5 | –
36 | Cc1cccc(C)c1NC(=O)Nc1ccccc1-n1ccnc1 | 0.683 | –
37 | O=C(CCOc1ccccc1)N(Cc1cccnc1)c1nc2ccc(Cl)cc2s1 | -5.41 | –
38 | CCOc1ccc(C(C)NC(=O)CN2C(=O)NC3(CCCCC3)C2=O)cc1OCC (stereo unspecified) | -1.45 | –
39 | O=C(CN1C(=O)CC(c2ccccc2)S(=O)(=O)c2ccccc21)NC1CCCC1 (stereo unspecified) | -2.16 | –
40 | CCc1ccc(C2N3CC4([N+](=O)[O-])CN2CC([N+](=O)[O-])(C3)C4(C)C)cc1 (stereo unspecified) | 11.6 | –
41 | COCCN(C(=O)c1ccco1)c1nnc(-c2ccc(OC)cc2)s1 | – | 21.3 µM (active)
42 | O=C(Nc1cc(C(F)(F)F)ccc1Cl)c1ccc2c(c1)CCN2S(=O)(=O)c1ccccc1 | -0.624 | –
43 | Cc1nn(CC(=O)Nc2ccc(C#N)cc2)c(C)c1[N+](=O)[O-] | 1.77 | –
44 | O=C(c1ccc(Cl)c(S(=O)(=O)N2CCCCCC2)c1)N1CCN(c2ccc(O)cc2)CC1 | 4.76 | –
45 | O=C(Cn1cnc([N+](=O)[O-])n1)NCCc1ccccc1 | 6.43 | –
46 | COc1ccc(-c2nnc(SCc3cccnc3)o2)cc1 | – | 21.3 µM (active)
47 | Cc1ccc(CNS(=O)(=O)CCNC(=O)c2ccccc2)cc1 | -1.29 | –
48 | CN(C)CCCNC(=S)N1CCN(c2nc(-c3ccccc3)cs2)CC1 | -15.6 | –
49 | Cc1nn(CC(=O)NCCc2ccccc2)c(=O)c2c1sc1ccccc12 | -0.483 | –
50 | COc1ccc(C)cc1-n1c(-c2ccc(C)cc2)cc2c1CC(C)(C)CC2=O | 5.93 | –
51 | CC(Oc1ccc(Cl)cc1)C(=O)OCC(=O)Nc1ncc(Cl)cc1Cl (stereo unspecified) | 4.74 | –

Reference: PubChem BioAssay AID588342 (National Center for Advancing Translational Sciences (NCATS), 2011)
